In PubChem BioAssay:
Values without a mark were called inactive. Active and inactive are the calls of the source. No rule for the calls is given here.

Legend:
[1] = system: Botulinum neurotoxin type F light chain protease (Clostridium botulinum); test: Clostridium botulinum type F light chain protease inhibitors, microsphere substrate cleavage, validation (AID 588459); conditions: multiplex microsphere protease substrate cleavage assay, flow cytometry; at 10 µM; hits give high values
[2] = biological target: Botulinum neurotoxin type A (Clostridium botulinum) (UniProt P0DPI0); test: BoNT/A light chain protease inhibitors, biochemical, multiplex microsphere flow cytometry, validation set (AID 588460); conditions: at 10 µM, hits give high values
[3] = biological target: Lethal factor (Bacillus anthracis) (UniProt P15917); test: Bacillus anthracis lethal factor inhibition, microsphere flow cytometry protease assay, validation at 10 µM (AID 588461); conditions: multiplex microsphere protease cleavage assay, hits give high values
Sequence of Lethal factor (Bacillus anthracis) (P15917 whole entry, looked up): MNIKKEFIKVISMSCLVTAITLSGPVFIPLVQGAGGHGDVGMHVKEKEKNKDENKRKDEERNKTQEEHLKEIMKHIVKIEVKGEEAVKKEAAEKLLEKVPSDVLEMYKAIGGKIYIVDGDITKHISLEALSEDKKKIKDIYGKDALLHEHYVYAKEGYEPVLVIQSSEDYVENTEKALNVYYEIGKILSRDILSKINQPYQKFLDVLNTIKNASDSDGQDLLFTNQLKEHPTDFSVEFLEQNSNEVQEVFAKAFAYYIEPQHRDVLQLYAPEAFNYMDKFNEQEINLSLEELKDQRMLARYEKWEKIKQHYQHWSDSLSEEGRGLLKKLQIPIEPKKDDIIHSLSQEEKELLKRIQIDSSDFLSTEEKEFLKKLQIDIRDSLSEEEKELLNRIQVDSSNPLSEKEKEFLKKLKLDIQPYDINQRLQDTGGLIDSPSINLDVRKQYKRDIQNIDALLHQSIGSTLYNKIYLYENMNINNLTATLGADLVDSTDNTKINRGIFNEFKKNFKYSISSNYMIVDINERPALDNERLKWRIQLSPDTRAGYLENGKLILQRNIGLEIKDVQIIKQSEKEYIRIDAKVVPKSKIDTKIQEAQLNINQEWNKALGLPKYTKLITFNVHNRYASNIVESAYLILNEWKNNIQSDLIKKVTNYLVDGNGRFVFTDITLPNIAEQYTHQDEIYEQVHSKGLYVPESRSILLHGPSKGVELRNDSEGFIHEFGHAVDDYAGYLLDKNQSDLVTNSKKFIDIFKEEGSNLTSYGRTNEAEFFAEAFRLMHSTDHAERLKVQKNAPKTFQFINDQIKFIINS

Sequence of Botulinum neurotoxin type A (Clostridium botulinum) (P0DPI0 whole entry, looked up): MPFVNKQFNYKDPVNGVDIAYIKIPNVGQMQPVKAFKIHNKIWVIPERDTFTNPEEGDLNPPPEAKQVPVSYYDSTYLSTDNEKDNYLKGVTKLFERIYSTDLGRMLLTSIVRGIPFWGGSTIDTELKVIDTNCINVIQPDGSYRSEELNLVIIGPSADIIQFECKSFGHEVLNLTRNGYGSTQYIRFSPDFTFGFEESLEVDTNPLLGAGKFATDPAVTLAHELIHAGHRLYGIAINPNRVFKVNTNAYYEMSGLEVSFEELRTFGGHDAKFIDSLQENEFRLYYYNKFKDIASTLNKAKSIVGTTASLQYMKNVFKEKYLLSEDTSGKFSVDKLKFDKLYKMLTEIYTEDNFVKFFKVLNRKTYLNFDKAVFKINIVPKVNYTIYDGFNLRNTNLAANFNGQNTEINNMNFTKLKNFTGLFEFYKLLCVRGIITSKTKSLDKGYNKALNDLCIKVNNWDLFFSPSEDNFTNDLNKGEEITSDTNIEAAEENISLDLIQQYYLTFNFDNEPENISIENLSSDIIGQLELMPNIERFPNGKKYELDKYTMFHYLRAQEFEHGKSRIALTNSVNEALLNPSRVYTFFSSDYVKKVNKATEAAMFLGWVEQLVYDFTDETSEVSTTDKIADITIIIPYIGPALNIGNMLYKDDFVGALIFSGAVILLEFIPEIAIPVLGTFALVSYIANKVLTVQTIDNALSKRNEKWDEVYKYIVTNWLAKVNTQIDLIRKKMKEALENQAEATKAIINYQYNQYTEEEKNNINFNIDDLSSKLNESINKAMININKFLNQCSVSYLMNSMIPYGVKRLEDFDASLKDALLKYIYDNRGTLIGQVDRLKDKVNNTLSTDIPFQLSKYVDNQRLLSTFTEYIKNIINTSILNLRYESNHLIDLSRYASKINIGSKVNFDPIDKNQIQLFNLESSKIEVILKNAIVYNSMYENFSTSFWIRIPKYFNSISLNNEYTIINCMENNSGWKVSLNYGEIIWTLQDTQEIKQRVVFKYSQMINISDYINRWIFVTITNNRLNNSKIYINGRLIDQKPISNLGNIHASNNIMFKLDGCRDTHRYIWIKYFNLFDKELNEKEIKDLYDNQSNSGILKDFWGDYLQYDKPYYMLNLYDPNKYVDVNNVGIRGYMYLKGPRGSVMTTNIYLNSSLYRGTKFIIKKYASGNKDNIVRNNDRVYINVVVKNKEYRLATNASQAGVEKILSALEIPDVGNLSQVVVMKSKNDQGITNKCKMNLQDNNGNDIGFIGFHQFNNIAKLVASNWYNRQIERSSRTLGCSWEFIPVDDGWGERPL

Compound | inhibition [1] | inhibition [2] [%] | inhibition [3] [%]
CCn1cc(C(=O)O)c(=O)c2ccc(C)nc21 | 1.3% | -1.5 | -3.9
Cn1nc(-c2ccccn2)nc2c(=O)n(C)c(=O)nc1-2 | -0.9% | 2.9 | -13
CC(=O)N/C(=C/c1ccc2c(c1)OCO2)C(=O)NCCO | 3.7% | 0.6 | 1
CC(/C=C1\SC(=O)N(CCCC(=O)O)C1=O)=C\c1ccccc1 | 3.5% | 1.3 | -5.6
Cc1nc(N[C@@H](Cc2c[nH]c3ccccc23)C(=O)O)c2oc3ccccc3c2n1 | 1.3% | -0.2 | -6.5
Cn1c2c(c(=O)[nH]c1=O)C(c1ccc(O)cc1)C1=C(N2)c2ccccc2C1=O (centres undefined) | -0.8% | -0.5 | 3.1
CCOC(=O)Cn1c(C)cc(=O)c2ccccc21 | 6.3% | 1.7 | 9.6
COc1cc2c(cc1OC)CN(C(=O)c1ccc(S(=O)(=O)N(C)c3ccccc3)cc1)CC2 | 0.9% | 0.6 | 3.4
Cn1c2ccccc2c2cc(/C=C(\NC(=O)c3ccccc3)C(=O)O)ccc21 | -0.2% | 0.3 | 4.6
Clc1ccc(CCNc2ncnc3nc[nH]c23)cc1 | 4.5% | 0.1 | -3.1
COc1ccccc1Oc1c(C)oc2c(CN3CCN(CCO)CC3)c(O)ccc2c1=O | -2.3% | -1.2 | 1.4
COc1cc(NS(=O)(=O)c2ccc(N)cc2)nc(OC)n1 | 1.2% | 1.1 | 0.1
O=C1C(=O)c2ccccc2C(O)=C1c1ccccc1F | 4.6% | 0.5 | -1.5
O=C1ON=C(c2ccc(Cl)cc2)/C1=C/c1ccc(O)cc1 | -0.3% | -2.3 | -7.8
COC(=O)C1=CN(Cc2cccs2)C=C(C(=O)OC)C1c1cccc(Cl)c1 | -4.5% | -0.4 | -4
Cc1nc2sccn2c(=O)c1CCN1CCC(=C(c2ccc(F)cc2)c2ccc(F)cc2)CC1 | -6% | -0.2 | -7.2
COc1ccc(/C=C2\CCc3ccccc3C2=O)c(OC)c1OC | 6.4% | 0.8 | 3.9
O=C1c2ccccc2N2C(=O)c3ccccc3C2N1Cc1ccco1 (centres undefined) | 3.3% | 0.7 | 2.8
CC(=O)OC(CC(=O)O)C[N+](C)(C)C (centres undefined) | 3.4% | 0 | -3.6
O=C(Nc1ccc(Oc2c(F)c(F)c(F)c(F)c2F)cc1)OC1CCN2Cc3ccccc3N=C12 (centres undefined) | -1.9% | -1.4 | 2.6

Compound | inhibition [1] | inhibition [2] [%] | inhibition [3] [%]
CCOC(=O)C(=O)N1CCN(c2ccccc2OC)CC1 | 1.5% | -1.1 | -4.9
CN1CCC(OC(c2ccccc2)c2ccccc2)CC1 | -0.8% | -0.5 | -5.1
Cc1cc(C)c(NC(=O)NC(=O)C(Cl)(Cl)Cl)c(C)c1 | 2.9% | 0.1 | -3.8
O=C(/C=C/c1ccc2c(c1)OCO2)NCc1ccc(F)cc1 | -14.5% | -2.4 | -3.4
COc1ccc(CCN(C)CC(=O)Nc2cc(C)nc3ccccc23)cc1OC | 0.4% | 0.9 | -1.4
O=C(NC1CCCCC1)N1CCc2[nH]c3ccccc3c2C1 | 36.5% (active) | 3.5 | 5
CCc1cc(=O)oc2cc(C)c(CN3CCCC(C)C3)c(O)c12 (centres undefined) | 3.9% | -0.1 | -3.1
C[C@@H]1C[C@H]2[C@@H]3C[C@H](F)C4=CC(=O)C=C[C@]4(C)[C@@]3(F)[C@@H](O)C[C@]2(C)[C@@]1(O)C(=O)COC(=O)C(C)(C)C | -2.6% | -2.1 | 3.4
Cc1nonc1CN(C)C(=O)c1ccc(OC2CCN(C(=O)c3cccnc3)CC2)cc1 | 3.6% | 1.2 | 10.7
CC(C)NS(=O)(=O)c1ccc(OCC(=O)Nc2cccc(F)c2)cc1 | -3.9% | -0.3 | -0.8
COc1ccc(NC(=S)N2CCN(CCN3C(=O)c4cccc5cccc(c45)C3=O)CC2)cc1 | 2.5% | 1.6 | -3.3
COc1ccc(C(=O)CC2OC(=O)c3c2ccc(OC)c3OC)cc1 (centres undefined) | 0.2% | 0.7 | 3.4
COc1cccc(=O)c2c(C)n(CC(=O)c3ccccc3)c(C)c12 | -4.4% | 0.1 | -9.8
CCN(CC)C(=O)c1ccc(O)c(OC)c1 | -2.8% | -0.4 | -6.3
CC1(C)C(=O)OC(/C=C\c2ccccc2)C(C)(C)C1=O (centres undefined) | 1.5% | 0.1 | 4.5
Cc1ccccc1-c1coc2cc(O)ccc2c1=O | -3.4% | 0.2 | 1.6
O=C(O)c1ccc(-c2ccc(O)c(F)c2)cc1 | -6.5% | -1.7 | 0.4
COC(=O)c1[nH]c(=O)c2ccccc2c1O | 0.4% | 0.2 | -1.7
CN(C)CC/C=C1\c2ccccc2COc2ccccc21 | -0.1% | -0.5 | 2.2
Cc1cccc(CN2CCN(C(c3ccccc3)c3ccc(Cl)cc3)CC2)c1 (centres undefined) | -0.2% | -2 | -9.2

Compound | inhibition [1] | inhibition [2] [%] | inhibition [3] [%]
COC1=CC(=O)CC(C)C12Oc1c(Cl)c(OC)cc(OC)c1C2=O (centres undefined) | -0.7% | -0.1 | -1.8
COc1ccc(CN(CCN(C)C)c2ccccn2)cc1 | 0.8% | 1.3 | -14.9
COc1ccc(C2C3C(C)=NN=C3CC(C)(O)C2C(C)=O)cc1 (centres undefined) | -2% | -0.6 | 4
C[C@H](NC(=O)NCCc1ccccc1)C(=O)O | 0.5% | -0.2 | -0.6
Cc1nc2ccccc2c(=O)n1N | 4.9% | 0.7 | -5.7
Nc1ccc(N=Nc2ccccc2)c(N)n1 | -2% | -0.2 | -0.6
c1cnc2c(c1)ccc1cccnc12 | -1.4% | -5.9 | -2.3
Cc1cc(-c2nn(-c3ccccc3F)cc2CN2CCCC(O)C2)c(C)s1 (centres undefined) | 3% | 0.2 | -0.9
CCn1c(SCC(=O)c2ccccc2)nc2ccccc2c1=O | -3% | -0.1 | -5.1
O=C1OCCN1/N=C/c1ccc([N+](=O)[O-])o1 | 2.9% | -0.4 | -8.7
COc1ccc(/C=C/C(=O)Nc2ccccc2C(=O)O)cc1OC | 2.5% | -0.9 | -6
COc1cc2c(cc1OC)C(c1ccccc1)=NCC2 | 0.6% | 0.8 | 7
O=C(OCCNC(=O)c1ccc2ccccc2n1)c1ccc(F)cc1 | 1.8% | -0.7 | 4.4
O=C(O)C1CCN(C(=O)COc2ccc3c4c(c(=O)oc3c2)CCC4)CC1 | 3% | -1.1 | 2.5
CCC1(c2ccccc2)NC(=S)N(c2ccc(C)c(C)c2)N1 (centres undefined) | 1% | -0.8 | -3
CC(C)COCC(CN(Cc1ccccc1)c1ccccc1)N1CCCC1 (centres undefined) | 1.2% | -1.8 | -2
C=CCNc1nc2c(c(=O)n(C)c(=O)n2C)n1CC(=C)C | 3.1% | 0.5 | -0.3
COc1ccc2nc(S(=O)Cc3ncc(C)c(OC)c3C)[nH]c2c1 (centres undefined) | 4.3% | 1.7 | 5
